Test results reported in ChEMBL document CHEMBL1961873, “Compounds: GSK PKIS; Assays: Nanosyn kinase panel” (2012).

Legend:
[1] = molecular target: Tyrosine-protein kinase SYK (Homo sapiens) (UniProt P43405); settings: at 1 µM
[2] = molecular target: T1, Tyrosine-protein kinase Tec (Homo sapiens) (UniProt P42680); settings: at 0.1 µM
T1 sequence (whole entry): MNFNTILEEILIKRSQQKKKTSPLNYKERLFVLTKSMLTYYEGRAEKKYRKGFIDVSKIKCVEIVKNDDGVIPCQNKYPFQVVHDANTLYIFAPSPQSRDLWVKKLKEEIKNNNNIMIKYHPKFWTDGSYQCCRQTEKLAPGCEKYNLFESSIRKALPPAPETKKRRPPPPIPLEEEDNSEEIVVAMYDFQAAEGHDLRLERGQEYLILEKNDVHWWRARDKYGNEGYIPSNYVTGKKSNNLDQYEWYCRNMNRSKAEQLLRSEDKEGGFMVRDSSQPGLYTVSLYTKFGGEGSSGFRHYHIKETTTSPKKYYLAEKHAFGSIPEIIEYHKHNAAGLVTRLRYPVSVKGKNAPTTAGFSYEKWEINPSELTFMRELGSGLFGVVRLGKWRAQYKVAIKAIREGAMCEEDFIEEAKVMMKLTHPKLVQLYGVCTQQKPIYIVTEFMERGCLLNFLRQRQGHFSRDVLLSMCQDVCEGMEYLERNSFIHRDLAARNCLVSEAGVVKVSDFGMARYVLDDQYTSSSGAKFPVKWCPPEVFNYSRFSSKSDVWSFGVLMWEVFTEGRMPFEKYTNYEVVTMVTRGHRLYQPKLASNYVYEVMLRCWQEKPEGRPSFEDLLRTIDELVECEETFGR

[3] = molecular target: T1, Tyrosine-protein kinase Tec (Homo sapiens); settings: at 1 µM
[4] = molecular target: Angiopoietin-1 receptor (Homo sapiens) (UniProt Q02763); settings: at 0.1 µM
Chain of Angiopoietin-1 receptor (Homo sapiens) (Q02763 whole entry): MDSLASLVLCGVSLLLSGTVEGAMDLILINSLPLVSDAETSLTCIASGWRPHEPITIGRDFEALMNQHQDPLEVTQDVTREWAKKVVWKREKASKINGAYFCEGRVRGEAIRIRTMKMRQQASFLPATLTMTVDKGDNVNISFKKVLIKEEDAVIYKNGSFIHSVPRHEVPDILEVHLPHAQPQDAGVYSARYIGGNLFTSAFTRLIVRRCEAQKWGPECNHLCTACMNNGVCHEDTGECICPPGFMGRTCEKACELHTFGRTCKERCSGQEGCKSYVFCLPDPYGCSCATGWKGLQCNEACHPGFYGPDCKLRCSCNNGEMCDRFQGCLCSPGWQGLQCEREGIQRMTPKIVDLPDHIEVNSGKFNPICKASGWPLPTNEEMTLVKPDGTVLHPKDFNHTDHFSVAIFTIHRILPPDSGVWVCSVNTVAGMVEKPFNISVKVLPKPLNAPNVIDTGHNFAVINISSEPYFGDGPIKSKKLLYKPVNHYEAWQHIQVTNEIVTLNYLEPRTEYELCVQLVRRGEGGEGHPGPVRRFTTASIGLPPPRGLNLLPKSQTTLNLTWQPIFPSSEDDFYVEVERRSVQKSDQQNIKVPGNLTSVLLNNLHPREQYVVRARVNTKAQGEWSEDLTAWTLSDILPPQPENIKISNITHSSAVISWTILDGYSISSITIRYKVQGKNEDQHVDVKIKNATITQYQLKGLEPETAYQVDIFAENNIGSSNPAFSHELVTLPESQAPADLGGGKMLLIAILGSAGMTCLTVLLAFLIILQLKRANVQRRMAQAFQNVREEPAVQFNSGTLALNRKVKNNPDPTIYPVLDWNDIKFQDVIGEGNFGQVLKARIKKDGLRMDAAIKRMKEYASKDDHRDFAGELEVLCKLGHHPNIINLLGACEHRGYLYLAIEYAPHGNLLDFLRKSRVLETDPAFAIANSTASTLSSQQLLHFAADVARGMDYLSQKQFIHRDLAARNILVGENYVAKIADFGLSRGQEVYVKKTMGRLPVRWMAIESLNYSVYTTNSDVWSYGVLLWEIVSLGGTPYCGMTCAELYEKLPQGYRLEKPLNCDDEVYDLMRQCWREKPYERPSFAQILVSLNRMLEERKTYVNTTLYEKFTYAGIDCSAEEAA

[5] = molecular target: Angiopoietin-1 receptor (Homo sapiens) (UniProt Q02763); settings: at 1 µM
[6] = molecular target: T2, Non-receptor tyrosine-protein kinase TNK1 (Homo sapiens) (UniProt Q13470); settings: at 0.1 µM
T2 sequence (whole entry): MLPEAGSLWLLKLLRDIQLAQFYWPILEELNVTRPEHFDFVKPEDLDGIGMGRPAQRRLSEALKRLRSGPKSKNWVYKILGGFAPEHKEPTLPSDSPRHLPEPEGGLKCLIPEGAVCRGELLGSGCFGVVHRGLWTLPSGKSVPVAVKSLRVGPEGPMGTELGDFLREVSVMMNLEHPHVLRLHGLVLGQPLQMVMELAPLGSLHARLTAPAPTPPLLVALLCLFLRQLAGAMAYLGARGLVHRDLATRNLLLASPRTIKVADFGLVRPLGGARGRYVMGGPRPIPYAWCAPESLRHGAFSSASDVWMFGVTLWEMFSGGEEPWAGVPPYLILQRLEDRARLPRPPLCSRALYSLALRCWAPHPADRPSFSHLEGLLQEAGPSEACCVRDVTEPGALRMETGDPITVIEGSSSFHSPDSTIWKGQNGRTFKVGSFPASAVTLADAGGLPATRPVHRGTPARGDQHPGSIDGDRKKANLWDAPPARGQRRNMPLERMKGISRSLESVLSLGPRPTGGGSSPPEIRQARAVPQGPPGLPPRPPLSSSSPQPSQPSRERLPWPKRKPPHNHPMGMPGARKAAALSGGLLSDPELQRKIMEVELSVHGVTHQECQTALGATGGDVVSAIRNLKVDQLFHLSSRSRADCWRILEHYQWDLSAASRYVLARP

[7] = molecular target: T2, Non-receptor tyrosine-protein kinase TNK1 (Homo sapiens); settings: at 1 µM
[8] = molecular target: Activated CDC42 kinase 1 (Homo sapiens) (UniProt Q07912); settings: at 0.1 µM
Chain of Activated CDC42 kinase 1 (Homo sapiens) (Q07912 whole entry, looked up): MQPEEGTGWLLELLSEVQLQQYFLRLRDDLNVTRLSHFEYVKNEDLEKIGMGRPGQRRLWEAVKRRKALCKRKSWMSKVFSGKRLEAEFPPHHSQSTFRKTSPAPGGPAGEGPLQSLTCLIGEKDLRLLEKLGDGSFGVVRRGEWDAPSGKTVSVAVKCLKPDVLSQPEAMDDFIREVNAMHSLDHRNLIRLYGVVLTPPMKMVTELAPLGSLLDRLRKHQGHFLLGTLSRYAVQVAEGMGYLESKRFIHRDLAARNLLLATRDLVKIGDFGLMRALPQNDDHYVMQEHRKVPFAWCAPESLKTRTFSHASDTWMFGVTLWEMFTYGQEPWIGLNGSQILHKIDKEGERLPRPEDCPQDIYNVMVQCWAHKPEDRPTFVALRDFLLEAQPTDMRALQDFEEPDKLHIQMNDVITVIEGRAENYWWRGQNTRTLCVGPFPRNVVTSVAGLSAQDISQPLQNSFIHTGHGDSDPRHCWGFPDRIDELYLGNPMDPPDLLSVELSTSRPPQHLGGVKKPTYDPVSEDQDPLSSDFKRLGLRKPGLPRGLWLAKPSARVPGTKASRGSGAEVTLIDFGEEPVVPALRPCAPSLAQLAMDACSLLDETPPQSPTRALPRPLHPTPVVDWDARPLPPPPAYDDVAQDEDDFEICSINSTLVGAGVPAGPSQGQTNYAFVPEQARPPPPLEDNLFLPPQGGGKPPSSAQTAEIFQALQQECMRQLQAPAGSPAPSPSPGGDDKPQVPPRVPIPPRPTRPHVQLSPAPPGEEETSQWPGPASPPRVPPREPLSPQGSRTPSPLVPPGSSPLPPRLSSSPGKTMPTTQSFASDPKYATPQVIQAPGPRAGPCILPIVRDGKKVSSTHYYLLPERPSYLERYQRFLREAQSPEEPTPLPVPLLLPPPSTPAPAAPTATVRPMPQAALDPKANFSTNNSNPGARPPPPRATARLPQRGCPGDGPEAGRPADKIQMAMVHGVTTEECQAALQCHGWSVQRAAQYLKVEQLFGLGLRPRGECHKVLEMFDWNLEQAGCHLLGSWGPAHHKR

[9] = molecular target: Activated CDC42 kinase 1 (Homo sapiens) (UniProt Q07912); settings: at 1 µM
[10] = molecular target: High affinity nerve growth factor receptor (Homo sapiens) (UniProt P04629); settings: at 0.1 µM;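 further: each value is a mean of replicate percent inhibition readings against TRKA kinase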
Chain of High affinity nerve growth factor receptor (Homo sapiens) (P04629 33-796 limits assumed): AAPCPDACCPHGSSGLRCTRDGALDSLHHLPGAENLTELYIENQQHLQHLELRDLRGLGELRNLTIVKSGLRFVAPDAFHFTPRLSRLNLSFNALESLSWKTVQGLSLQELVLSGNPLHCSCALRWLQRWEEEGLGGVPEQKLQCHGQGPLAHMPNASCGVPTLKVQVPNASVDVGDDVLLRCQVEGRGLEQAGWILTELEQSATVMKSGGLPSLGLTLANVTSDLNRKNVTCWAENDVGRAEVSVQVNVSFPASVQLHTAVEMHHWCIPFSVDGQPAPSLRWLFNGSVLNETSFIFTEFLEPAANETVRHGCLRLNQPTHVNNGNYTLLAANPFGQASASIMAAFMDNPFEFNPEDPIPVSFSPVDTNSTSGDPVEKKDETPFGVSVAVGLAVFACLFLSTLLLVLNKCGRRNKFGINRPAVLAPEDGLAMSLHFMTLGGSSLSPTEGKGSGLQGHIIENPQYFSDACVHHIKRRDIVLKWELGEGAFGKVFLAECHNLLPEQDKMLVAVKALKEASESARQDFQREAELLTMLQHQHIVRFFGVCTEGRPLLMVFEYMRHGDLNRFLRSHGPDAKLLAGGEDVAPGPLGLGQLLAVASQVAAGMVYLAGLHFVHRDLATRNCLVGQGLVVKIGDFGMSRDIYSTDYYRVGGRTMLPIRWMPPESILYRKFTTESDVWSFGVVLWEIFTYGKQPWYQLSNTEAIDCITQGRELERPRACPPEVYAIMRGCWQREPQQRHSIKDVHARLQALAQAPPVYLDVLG

In the case of COc1cc2c(cc1Nc1nc(Nc3ccsc3C(N)=O)c3cc[nH]c3n1)N(C(=O)CN(C)C)CCC2, the inhibition [1] is reported as 11.2%, the inhibition [2] is reported as -0.19% and the inhibition [3] is reported as 4.36%. For the same molecule, the inhibition [4] was 6.04%, the inhibition [5] was 10.5% and the inhibition [6] was 32.3%. It also gave an inhibition [7] of 80.2%, an inhibition [8] of 0.24% and an inhibition [9] of 13.2%.

For CCn1c(-c2nonc2N)nc2c(C#CC(C)(C)O)nc(O[C@@H](CN)c3ccccc3)cc21, the inhibition [1] was 0.56%, the inhibition [2] was 0.79% and the inhibition [3] was 5.82%. The inhibition [4] was 2.63%, the inhibition [5] was 11.4% and the inhibition [6] was -3.17%. For the same molecule, the inhibition [7] was -3.26%, the inhibition [8] was -0.88% and the inhibition [9] was -1.74%. The inhibition [10] was -3.19%.

With CCn1c(-c2nonc2N)nc2c(C#CC(C)(C)O)ncc(OC[C@@H]3CCCN3)c21 the inhibition [1] was -4.11%, the inhibition [2] was 0.03% and the inhibition [3] was 1.67%. It also gave an inhibition [4] of -0.35%, an inhibition [5] of 4.39% and an inhibition [6] of 2.04%. For the same molecule, the inhibition [7] was 1.67%, the inhibition [8] was -0.73% and the inhibition [9] was -0.46%. For the same molecule, the inhibition [10] was -2.99%.

Nc1nonc1-c1nc2cnccc2n1C1CCCCC1 showed an inhibition [1] of -0.01%, an inhibition [2] of -0.6% and an inhibition [3] of 1.22%. It also gave an inhibition [4] of 1.78%, an inhibition [5] of 3.18% and an inhibition [6] of -1.33%. The inhibition [7] was 20.8%, the inhibition [8] was -1.67% and the inhibition [9] was -1.55%. It also gave an inhibition [10] of -1.55%.

Work on NS(=O)(=O)c1ccc(N/C=C2\C(=O)Nc3ccc4ncsc4c32)cc1 yielded an inhibition [1] of -8.48%, an inhibition [2] of 1.96% and an inhibition [3] of 10.6%. The inhibition [4] was 0.38%, the inhibition [5] was 10.4% and the inhibition [6] was 6.89%. It also gave an inhibition [7] of 37.8%, an inhibition [8] of 0.75% and an inhibition [9] of 1.83%. For the same molecule, the inhibition [10] was 9.04%.

For CCn1c(-c2nonc2N)nc2c(C#CC(C)(C)O)ncc(OCC3CCNCC3)c21, the inhibition [1] was -0.6%, the inhibition [2] was -0.71% and the inhibition [3] was 0.43%. It also gave an inhibition [4] of 0.65%, an inhibition [5] of 3.85% and an inhibition [6] of 1.75%. It also gave an inhibition [7] of 10.6%, an inhibition [8] of 0.81% and an inhibition [9] of 1.2%. For the same molecule, the inhibition [10] was 3.1%.

COc1cccc(-n2ncc3c(N/N=C/c4ccncc4)ncnc32)c1 gave an inhibition [1] of 9.95%, an inhibition [2] of 6.13% and an inhibition [3] of 17.2%. The inhibition [4] was 6.02%, the inhibition [5] was 37.5% and the inhibition [6] was 10.1%. For the same molecule, the inhibition [7] was 52.3%, the inhibition [8] was 2.06% and the inhibition [9] was 9.3%. For the same molecule, the inhibition [10] was 3.46%.

COc1cc(C=NNc2ncnc3c2cnn3Cc2ccccc2)ccc1O gave an inhibition [1] of -4.26%, an inhibition [2] of -0.99% and an inhibition [3] of 16.4%. For the same molecule, the inhibition [4] was 3.65%, the inhibition [5] was 31.7% and the inhibition [7] was -2.22%. The inhibition [8] was -1.7%, the inhibition [9] was 0.03% and the inhibition [10] was -2.9%.

With NS(=O)(=O)c1ccc(-c2ccc3c(NC(=O)C4CC4)n[nH]c3c2)cc1 the inhibition [1] was -2.49%, the inhibition [2] was 4.93% and the inhibition [3] was 10.3%. For the same molecule, the inhibition [4] was 1.08%, the inhibition [5] was 6.97% and the inhibition [6] was 2.11%. For the same molecule, the inhibition [7] was 4.7%, the inhibition [8] was 1.28% and the inhibition [9] was 1.95%. For the same molecule, the inhibition [10] was 3.82%.

COc1cccc(COc2cc(-n3cnc4ccccc43)sc2C(N)=O)c1 was tested, and the inhibition [1] was -4.12%, the inhibition [2] was -0.82% and the inhibition [3] was 0.59%. It also gave an inhibition [4] of -1.48%, an inhibition [5] of 3.47% and an inhibition [6] of 0.87%. It also gave an inhibition [7] of 12.1%, an inhibition [8] of -0.46% and an inhibition [9] of 0.57%. It also gave an inhibition [10] of -2.49%.

Cc1cc(-c2ccco2)cc(C)c1/C=C/c1cncc(-c2nn[nH]n2)c1 showed an inhibition [1] of -0.41%, an inhibition [2] of -0.18% and an inhibition [3] of 4.27%. It also gave an inhibition [4] of 2.4%, an inhibition [5] of 5.27% and an inhibition [6] of 14.2%. It also gave an inhibition [7] of 75.2%, an inhibition [8] of 0.58% and an inhibition [9] of 3.5%. For the same molecule, the inhibition [10] was -2.1%.

Molecule Fc1ccc(-c2ncn(C3CCNCC3)c2-c2ccnc(Oc3ccccc3)n2)cc1 has an inhibition [1] of 0.47%, an inhibition [2] of -3.67% and an inhibition [3] of -1.69%. For the same molecule, the inhibition [4] was -0.49%, the inhibition [5] was 1.7% and the inhibition [6] was 0.27%. For the same molecule, the inhibition [7] was 1.01%, the inhibition [8] was -0.4% and the inhibition [9] was 0.06%. The inhibition [10] was 1.92%.

For NC(=O)c1sc(-n2cnc3cc(C(F)(F)F)ccc32)cc1OCc1ccccc1Br, the inhibition [1] was 1.46%, the inhibition [2] was 1.68% and the inhibition [3] was 3.28%. The inhibition [4] was 2.07%, the inhibition [5] was 3.72% and the inhibition [6] was 1.72%. It also gave an inhibition [7] of 5.51%, an inhibition [8] of 0.49% and an inhibition [9] of 1.45%. For the same molecule, the inhibition [10] was -0.62%.

Molecule CCn1c(-c2nonc2N)nc2c(C#CCN)ncc(OCCCN)c21 has an inhibition [1] of -0.1%, an inhibition [2] of -2.6% and an inhibition [3] of -1.5%. For the same molecule, the inhibition [4] was 0.84%, the inhibition [5] was -0.39% and the inhibition [6] was 2.24%. It also gave an inhibition [7] of 10.6%, an inhibition [8] of -0.12% and an inhibition [9] of 0.81%. It also gave an inhibition [10] of -3.88%.
